Test results reported in PubChem BioAssay (NCATS).
Inconclusive results are not listed. The source made the active and inactive calls. Calls follow the shape of the dose curve; as a rule, active = well fitted inhibition curve with a large enough effect; inconclusive = small, poorly fitted or top-dose-only effect; inactive = flat fitted curve, though single readings scatter.

Test: P-glycoprotein substrates identified in KB-8-5-11 adenocarcinoma cell line, qHTS therapeutic library screen (AID 1346987); also: nearly all actives have a fitted effect of over 65% in size
Conditions: KB-8-5-11 (P-gp overexpressing) viability, CellTiter-Glo, 72 h; series mostly up to 44.5 µM; activity change, negative = cytotoxicity: at the top concentration
Source text: The ATP-binding cassette transporters P-glycoprotein (P-gp) is known to limit brain penetration of many chemotherapy drugs. […] As such, we developed a high-throughput screen (HTS) to identify substrates of P-gp from a series of chemical libraries including the National Center for Advancing Translational Sciences Pharmaceutical Collection NPC, 2,816 compounds), testing a total of 10,804 compounds, most of which have known mechanisms of action. We used the CellTiter-Glo viability assay to test library compounds against the parental KB-3-1 human cervical adenocarcinoma cell line and the colchicine-selected sub-line KB-8-5-11 that over-expresses P-gp. KB-8-5-11 cells were also tested in the presence of a P-gp inhibitor (tariquidar) to assess reversability of transporter-mediated resistance. Of the tested compounds, a total of 90 P-gp substrates were identified including 55 newly identified P-gp substrates. Substrates were confirmed using an orthogonal killing assay against HEK-293 cells transfected with P-gp. As exemplars, we confirmed that […] (cyclin-dependent kinase inhibitor); AT9283, (Janus kinase 2/3 inhibitor); ispinesib (kinesin spindle protein inhibitor); gedatolisib (PKI-587, phosphoinositide 3-kinase/mammalian target of rampamycin inhibitor); GSK-690693 (AKT inhibitor); and KW-2478 (heat shock protein 90 inhibitor) were substrates , and direct ATPase stimulation was assessed. ABCG2 was also found to confer high levels of resistance to AT9283, GSK-690693 and gedatolisib, while ispinesib, AT7519 and KW-2478 were weaker substrates.
The HeLa derivative cell line, KB-3-1, and its colchicine-selected, P-gp-overexpressing subline, KB-8-5-11 were maintained in DMEM with 10% FCS and Pen/Strep with glutamine at 37 degree C in 5% CO2. For KB-8-5-11 cells, colchicine was added to the medium at a concentration of 100 ng/mL. HEK-293 cells transfected with empty vector (pcDNA) or vector containing human ABCB1 (MDR-19) or ABCG2 (R-5) have been described previously (Robey, Lin, Qiu, Chan & Bates, 2011) and were maintained in EMEM supplemented with 10% FCS, Pen/Strep and glutamine with 2 mg/ml G418 to select for the expression of the transporter. Cultures were confirmed to be free of mycoplasma infection using the MycoAlert Mycoplasma Detection Kit (Lonza, Walkersville, MD). For the screen, assay medium was identical to culture medium except for KB-8-5-11 where colchicine was excluded from the medium.
All cell lines were plated into 1536-well plates at 500 cells/well in 5 uL media. Compounds were then pinned in dose-response using a 1536-head pin tool (Kalypsis, San Diego, CA) and plates were incubated at 37 degree C in 5% CO2 for an additional 72 h. CellTiter-Glo reagent (Promega) was dispensed into the wells, incubated for 5 min and luminescence was read on a ViewLux instrument (Perkin-Elmer). Cytotoxic compounds were defined as those that yielded a curve class of -1.1, -1.2, -2.1, -2.2, -2.3, or -2.4, a maximum response of >50% and an AC50 of < 10 uM. Cherry-picked hits from screening analysis were tested with both the KB pair of cell lines, and the pcDNA (empty vector control) and MDR-19 (P-gp overexpressing) pair were tested, in the absence and presence of tariquidar.
% is scaled to controls: 0 for no effect and ±100 for the full control effect.

Compound	activity change, negative = cytotoxicity	outcome
CCC(C)(C)C1CCc2c(sc(NC(=O)c3ccc(Br)cc3)c2C#N)C1 (stereo not given)	0.435% (inactive)	–
CC(=O)OC1CC(C(C)(C)O)OC2CCC3(C)OC4=C(C(=O)C=C5C(C)C(OC(C)=O)C6(C)C(C)OC546)C(O)C3C12C (stereo not given)	-2.89% [at 17.3 µM] (inactive)	–
Cc1nc2ccccc2c(-c2ccc3c4c(ccnc24)CCO3)c1[C@H](OC(C)(C)C)C(=O)O	8.79% (inactive)	–
Cc1cc(-n2c(=O)[nH]c(=O)n(C)c2=O)ccc1Oc1ccc(SC(F)(F)F)cc1	–	inactive
COC(=O)c1cc(OC)cc(OC)c1C(=O)c1c(OC)cc2c(c1O)C1CCC(O)C(C)(O2)O1 (stereo not given)	5.52% [at 17.3 µM] (inactive)	–
CC1(C)CC[C@]2(C(=O)O[C@@H]3O[C@H](CO)[C@@H](O)[C@H](O)[C@H]3O)CC[C@]3(C)C(=CCC4[C@@]5(C)C[C@@H](O)[C@H](O)[C@@](C)(CO)C5[C@H](O)C[C@]43C)C2C1 (stereo not given in full)	-2.73% [at 17.3 µM] (inactive)	–
COc1cccc(CN(C(=O)CC(C)(C)C)C2CC(C(=O)N3CCNCC3)N(Cc3ccc4c(c3)OCO4)C2)c1 (stereo not given)	1.15% (inactive)	–
CC(C)C1NC(=O)C(CC2(O)c3ccccc3N3C(=O)C(Cc4ccccc4)NC32)NC1=O (stereo not given)	–	inactive [at 17.3 µM]
CC(=O)/C=C/C1C(C)CC(O[C@@H]2O[C@H](CO)[C@@H](O)[C@H](O)[C@H]2O)CC1(C)C (stereo not given in full)	–	inactive
COc1cc(/C=C/C(=O)O[C@@H]2C[C@](O)(C(=O)O)C[C@@H](O)[C@H]2O)ccc1O	3.2% (inactive)	–
Cc1cn(C[C@H](N)C(=O)O)c(=O)n(Cc2ccsc2C(=O)O)c1=O	–	inactive
C=C[C@H]1[C@H](O[C@@H]2O[C@H](CO)[C@@H](O)[C@H](O)[C@H]2O)OC=C(C(=O)OC)[C@H]1CCO	8.76% (inactive)	–
C[C@@H]1O[C@@H](OC2C(CO)OC(OCC3OC(OC(=O)[C@]45CCC(C)(C)CC4C4=CCC6[C@@]7(C)CC[C@@H](O)[C@](C)(C(=O)O)C7CC[C@@]6(C)[C@]4(C)CC5)C(O)C(O)C3O)C(O)C2O)[C@H](O)[C@H](O)[C@H]1O (stereo not given in full)	5.62% [at 9.29 µM] (inactive)	–
CC[C@H](C)[C@H](NC(=O)[C@H](Cc1ccc(O)cc1)NC(=O)[C@@H](N)C(C)C)C(=O)N[C@@H](Cc1cnc[nH]1)C(=O)N1CCC[C@H]1C(=O)N[C@@H](Cc1ccccc1)C(=O)O	1.21% [at 5.11 µM] (inactive)	–
CC1(O)CCC2C(C3C1CCC3(C)O)C2(C)C (stereo not given)	–	inactive
C=C1[C@@H]2CC[C@@]3(C)[C@H](c4ccoc4)OC(=O)C[C@]13O[C@H]1CC(=O)C(C)(C)[C@H](C(O)C(=O)OC)[C@]12C (stereo not given in full)	6.35% [at 17.3 µM] (inactive)	–
COc1c2cc(c(O[C@@H]3O[C@H](CO)[C@@H](O)[C@H](O)[C@H]3O)c1OC)CCCCC(O)CCc1ccc(O)c-2c1 (stereo not given in full)	4.33% [at 17.3 µM] (inactive)	–
N[C@@H](CC(=O)Nc1ccc(Oc2cc(F)c(F)cc2Br)cc1)C(=O)O	-6.13% (inactive)	–
CC(C)c1cc2c(c(O)c1O)[C@@]13CCCC(C)(C)C1[C@@H](O)[C@@H]2OC3=O (stereo not given in full)	2.36% (inactive)	–
CC(=O)[C@@H]1C[C@H](C(C)(C)O[C@@H]2O[C@H](CO)[C@@H](O)[C@H](O)[C@H]2O)CC[C@@]2(CO)OC(=O)C[C@@H]12	–	inactive [at 17.3 µM]

Compound	activity change, negative = cytotoxicity	outcome
CC(=O)OC1CC2(C)C(CCC(C)C23Cc2c(O)cc4c(c2O3)CNC4=O)C(C)(C)C1O (stereo not given)	–	inactive [at 17.3 µM]
COc1cc(C(=O)OC[C@H]2O[C@@H](OC(C)(C)C(=O)O)[C@H](O)[C@@H](O)[C@@H]2O)cc(OC)c1O	–	inactive [at 17.3 µM]
O=[N+]([O-])c1cc(Cl)ccc1S(=O)(=O)N1CCN(Cc2ccccc2)CC1	-11% (inactive)	–
CCc1cc(CC[C@]2(C3CCCC3)CC(O)=C(Cc3nc4nc(C)cc(C)n4n3)C(=O)O2)cc(CC)n1	-5.48% (inactive)	–
C=C1CCC2C(C)(C)CC(O)CC2(C)C1CCC(C)CCOC(=O)CCC(=O)O (stereo not given)	-13.1% [at 17.3 µM] (inactive)	–
CC1(CO)CCCC2(C)C3COC(=O)C3=CC(O)C12 (stereo not given)	6.38% (inactive)	–
CC(C)C1C(OC(=O)/C=C/c2ccccc2)CC2(C)OC2CCC2(C)OC2C1O (stereo not given)	-0.3% (inactive)	–
COc1cc(C2Oc3c(OC)cc(CCCO)cc3C2CO)ccc1O (stereo not given)	2.53% (inactive)	–
CC(C)(CC(=O)N1CCCC1)NCC(=O)N1C[C@@H](F)C[C@H]1C#N	–	inactive
CNC(C)C(=O)NC(C(=O)N1CCCC1C(=O)Nc1cccc2ncccc12)C(C)C (stereo not given)	–	inactive
C=C1CCC2[C@@](C)(C(=O)O)CCC[C@@]2(C)[C@@H]1CCc1ccoc1 (stereo not given in full)	-19.6% (inactive)	–
C=C1CC/C=C(/C(=O)O)CCC2C1CC2(C)C (stereo not given)	–	inactive
CC1CCC23COC(=O)C2=CC(O)CC3C1(C)CCc1ccoc1 (stereo not given)	-1.88% (inactive)	–
O=C(NC/C=C/CN1CCN(c2cccc(Cl)c2Cl)CC1)c1ccc(-c2ccccn2)cc1	-10.5% (inactive)	–
COc1ccnc2[nH]cc(C(=O)C(=O)N3CCN(C(=O)c4ccccc4)CC3C)c12 (stereo not given)	–	inactive
COc1c2c(c(C)c3c1C(=O)OC3)OC1(C)CC(O)C34OC(O)(CCC3(C)C1C2)OC4(C)C (stereo not given)	–	inactive [at 17.3 µM]
CC1CCC2(C(=O)OC3OC(CO)C(O)C(O)C3O)CCC3(C)C(=CCC4C5(C)CCC(O)C(C)(CO)C5CCC43C)C2C1(C)O (stereo not given)	–	inactive [at 17.3 µM]
C/C=C1\[C@H](O[C@@H]2O[C@H](CO)[C@@H](O)[C@H](O)[C@H]2O)OC=C(C(=O)O)[C@H]1CC(=O)OCCc1ccc(O)cc1	–	inactive [at 17.3 µM]
Nc1c(-c2ccccc2)nc(Cl)c2c(O)n[nH]c(=O)c12	–	inactive
COc1ccc(C2C(C(=O)O)C(C(=O)O)C2c2ccc(OC)cc2O[C@@H]2O[C@H](CO)[C@@H](O)[C@H](O)[C@H]2O)c(O[C@@H]2O[C@H](CO)[C@@H](O)[C@H](O)[C@H]2O)c1 (stereo not given in full)	-2.15% [at 17.3 µM] (inactive)	–
